# Out of some 48,000 compounds screened, about 450 (0.94%) were called active. About 19% were inconclusive and are not listed. The sample as a whole holds a higher share of actives than the screen did. A number with no mark means an inactive call. Calls come from the whole dose curve; as a rule, active = well fitted inhibition curve with a large enough effect; inconclusive = small, poorly fitted or top-dose-only effect; inactive = no such curve, though single readings can be large or run the other way.
# Assay: Primary qHTS for Identification of Small Molecule Inhibitors of Huntingtin Promoter Activity; note: nearly all actives have a fitted effect of over 50% in size
# Settings: HEK293 HTT promoter firefly luciferase reporter (activity 0% = vehicle and -100% = no light), 24 h; series mostly up to 57.5 µM; activity change, negative = inhibition: at the top concentration
# From the text: Assay Provider: Russell L. Margolis M.D.
# Department Neurology, Johns Hopkins University School of Medicine, Baltimore, MD
# Huntington's Disease (HD) is a neurodegenerative disorder caused by a CAG repeat expansion in exon 1 of huntingtin (HTT). While there are currently no disease-modifying treatments for HD, recent efforts have focused on development of nucleotide-based therapeutics to lower HTT expression. As an alternative to siRNA or oligonucleotide methods, we hypothesized that suppression of HTT expression might be accomplished by small molecules that either (1) directly decrease HTT expression by suppressing HTT promoter activity or (2) indirectly decrease HTT expression by increasing the promoter activity of HTT-AS, the gene antisense to HTT that appears to inhibit expression of HTT.
# We developed and employed a high throughput screen for modifiers of HTT and HTT-AS promoter activity using luminescent reporter HEK293 cells; of the 52,041 compounds tested, we identified 898 replicable hits. We used a rigorous stepwise approach to assess compound toxicity and the capacity of the compounds to specifically lower huntingtin protein in 5 different cell lines, including HEK293 cells, HD lymphoblastoid cells, mouse primary neurons, HD iPSCs differentiated into cortical-like neurons, and HD hESCs. We found no compounds which were able to lower huntingtin without lowering cell viability in all assays, though the potential efficacy of a few compounds at non-toxic doses could not be excluded.
# SEQUENCE No. (1, 2, 3, etc.); […] (e.g., Cells, Incubation, Reagent, etc.); VALUE and DESCRIPTION.
# 1; Reagent; 4 uL; 2,500 Hek293 luciferase reporter cells per wells
# 3; Compound; 23 nL; Control inhibitor / compound library
# 5; Reagent; 2.5 uL; Firefly Luc reagent; Dual-Glo Luciferase Reporter Assay System (Promega)
# 6; Time; 10 min; room temperature incubation
# 7; Detection; Luminescence; FLuc
# NOTES (numbers refer to sequence above)
# 1; High-throughput screening, measuring luminescence from a Hek293 luciferase reporter, was performed in 1,536 well white-walled tissue-culture treated plates. 2,500 cells were plated in 4 µL of Opti-MEM per well using a Multidrop Combi Reagent Dispenser (ThermoFisher).
# 2; Assay plates were cultured for 24 hours.
# 3; Control inhibitor (PTC124; final concentration of 50 uM) and compound library (at final concentrations of 460 nM - 57.5 uM) were added to the assay plate using the Kalypsis Pintool Robotic System equipped with 1536 pinheads.
# 4; Cells were then incubated for 24 hours at 37 degrees C prior to luminescence measurements.
# 5; In all cases, luminescence was measured using the Dual-Glo Luciferase Reporter Assay System (Promega) following the manufacturer's instructions.
# 6; Room temperature incubation.
# 7; Luminescence signal was obtained using the PerkinElmer ViewLux plate reader. Results were normalized to vehicle control (0% activity) and zero RLU (-100% activity).
# Potency is the fitted concentration of half-maximal effect.
SMILES,"activity change, negative = inhibition",Potency
COc1cccc(Nc2nc3ccccc3c3nncn23)c1,-14.9%,
COc1ccc(NC(=O)CCCN2C(=O)CCn3nc(-c4cn(C)c5ccccc45)cc32)cc1OC,0%,
O=C1NC(=O)C(=Cc2cccc(C(F)(F)F)c2)S1,-7.73%,
COc1ccc(NC(=O)c2ccc3oc(=O)c(S(=O)(=O)c4ccc(F)cc4)cc3c2)c(OC)c1,,11.2 µM (active)
COc1ccc2c(c1)C=C(C(=O)NCc1cc(Br)ccc1OC)CO2,-23.7%,
Cc1cc(OCC(=O)NCC2(N(C)C)CCCCC2)cc(C)c1Cl,-5.14%,
Cc1ccc(Nc2ccc3cc(S(=O)(=O)N4CCCCC4)ccc3n2)cc1F,-16.1%,
COc1ccc(CCNS(=O)(=O)c2cc(-c3cc(C)no3)ccc2C)cc1OC,-17.2%,
Cc1ccc(NC(=O)C(=O)NCC(c2cccnc2)N2CCOCC2)cc1 (stereo unspecified),-5.3%,
CCOc1ccccc1NC(=O)CN1CCN(S(=O)(=O)c2ccc(Br)cc2)CC1,-13.4%,
COc1ccc(Cn2ccc3nc(C)c(C(=O)Nc4ccc(C)c(F)c4)cc3c2=O)cc1,-9.53%,
COc1ccc(NC(=O)c2ccco2)cc1NC(=O)c1ccc(C#N)cc1F,-8.77%,
Cc1cc(C)cc(Nc2ncnc3onc(-c4ccc(F)cc4)c23)c1,-17.4%,
C[C@@H](NC(=O)c1ncnc(N)c1Cl)c1ncc(C(=O)Nc2cc(C(F)(F)F)c(Cl)cn2)s1,-16.3%,
CCC1CN(S(=O)(=O)c2cc(-c3cc(C)no3)ccc2C)c2cc(C)ccc2O1 (stereo unspecified),-13.3%,
Cc1ccc(Cl)cc1-n1ncc2c(N3CCC(C(N)=O)CC3)ncnc21,-30.7%,
COc1ccc(-c2noc(CSc3nc4ccc(C)cc4[nH]3)n2)cc1,,28.2 µM (active)
Cc1ccc(-c2noc(CSc3nnc(-c4ccc(Cl)cc4)n3C)n2)cc1,-27.1%,
COc1ccc(-c2cccc(NS(=O)(=O)c3cc(C)c(OC)c(C)c3C)c2)nn1,,11.2 µM (active)
O=C(Cn1c(-c2cccs2)cc2ccccc21)NCCc1ccc(Cl)cc1,-23.6%,
Cn1c(=O)c2c(SCC(=O)N3CCc4ccccc43)nc(-c3ccc(Cl)cc3)nc2n(C)c1=O,-7.37%,
COC(=O)c1scc(-c2ccc(C)cc2)c1S(=O)(=O)Nc1cc(Cl)c(OC)cc1OC,-15.9%,
COc1ccccc1N1CCN(C(CNC(=O)C(=O)NCc2ccc(C)cc2)c2cccnc2)CC1 (stereo unspecified),,11.2 µM (active)

SMILES,"activity change, negative = inhibition",Potency
CC1CN(C(=O)N2CCC(C(=O)NCc3cccs3)CC2)c2ccccc2O1 (stereo unspecified),-9.81%,
CC(C)c1ccc(NC(=O)c2cc(S(=O)(=O)N3CCc4ccccc4C3)ccc2F)cc1,-20%,
O=C(/C=C/c1ccccc1)N1CCN(Cc2cc(=O)n3nc(-c4ccccc4F)sc3n2)CC1,-11.1%,
COc1cccc(-n2c(=O)c3c(C)c(C(=O)N(C)C)sc3n(Cc3cccc(C)c3)c2=O)c1,-4.23%,
O=C(NCc1cccnc1)C(=O)NCC(c1cccnc1)N1CCN(c2ccccc2)CC1 (stereo unspecified),-32.1%,
Cc1sc(C2C(C#N)=C(N)N(c3cccc(Cl)c3)C3=C2C(=O)CCC3)cc1CN1CCOCC1 (stereo unspecified),-8.58%,
COc1ccc(Nc2ncc(C(=O)Nc3cc(C)ccc3OC)c3ccccc23)cc1,-18.3%,
COc1ccccc1NC(=O)c1cc(C2CC2)nc2c1c(C)nn2-c1ccc(C)cc1,-10.5%,
CCCN(CCC)CCNC(=O)Cn1cnc2sc(C)c(S(=O)(=O)N3CCC(C)CC3)c2c1=O,-16.4%,
O=C(Cn1c(=O)nc(-c2ccccc2)c2cc(Cl)ccc21)NCc1ccc(Cl)cc1,-24%,
Cc1ccc(S(=O)(=O)n2nc(C)c(S(=O)(=O)N3CCCCCC3)c2C)cc1,-15.8%,
CCOc1cccc2sc(N3CCN(C(=O)C4CC4)CC3)nc12,-10.1%,
CCC(=O)Nc1cccc(-c2nc3cc(C)ccc3o2)c1,16%,
Cc1ccc(CNC(=O)CCc2c(C)nc3nc(CNC(=O)OC(C)(C)C)nn3c2C)cc1,-20.6%,
CCOc1ccc2oc(=O)cc(CN3CCN(C(=O)c4ccc(F)cc4)CC3)c2c1,-21.1%,
CCC(Sc1nnc(-c2ccc(OC)cc2)c(-c2ccc(OC)cc2)n1)C(=O)NC1CCCCC1 (stereo unspecified),5.07%,
CCc1ccc2oc(-c3ccc(C)c(NC(=O)/C=C/c4ccco4)c3)nc2c1,19.2%,
Cc1cc2c(cc1S(=O)(=O)CCC(=O)NCc1ccccc1)OCC(=O)N2,-5.35%,
COc1ccc2c(c1)c(=O)c(S(=O)(=O)c1ccc(F)cc1)cn2CC(=O)Nc1ccc(C)cc1C,-9.64%,
Cc1ccc2nc(NC(=O)c3nc(SCc4ccccc4F)ncc3Cl)sc2c1,-12.5%,
CCCn1c(NCc2ccc(N(CC)CC)cc2)nc2ccccc21,-20.8%,
O=C(Nc1ccc2nc(SCC(=O)N3CCc4ccccc43)sc2c1)c1ccccc1F,-3.2%,
COc1c(Cl)cc(Cl)cc1C(=O)Nc1cccc2cccnc12,-11.6%,

# Source: PubChem BioAssay AID1508623 (National Center for Advancing Translational Sciences (NCATS), 2021)
